# Laboratory results published in PubChem BioAssay (NCI).
# About 79,000 compounds went through this panel and 15% of them were active in at least one assay; those are over-represented in the sample as a whole. Unmarked numbers belong to inactive results. The source made the active and inactive calls. Rule as the data show it: active = growth inhibition above about 70%; inactive = the rest.
# Tests used:
# [1] = NCI Yeast Anticancer Drug Screen. Data for the rad50 strain (AID 155);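 also: 0% = growth of vehicle-only cultures of the same strain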; settings: S. cerevisiae rad50 strain growth inhibition, stronger effect = higher value
# Outline: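 Growth of the mutant yeast was measured after compound exposure and referenced to vehicle-treated cultures.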
# [2] = NCI Yeast Anticancer Drug Screen. Data for the mec2-1 strain (AID 157); settings: S. cerevisiae mec2-1 strain, stronger effect = higher value
# Outline: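 Vehicle-treated cultures served as reference for growth inhibition of compound-exposed mec2-1 yeast.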
# [3] = NCI Yeast Anticancer Drug Screen. Data for the sgs1 mgt1 strain (AID 161);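 also: 0% = growth of cultures given vehicle only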; settings: S. cerevisiae sgs1 mgt1 strain, stronger effect = higher value
# Outline: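 Inhibition of yeast growth, normalised to vehicle-treated controls, is reported for a strain bearing genetic alterations in DNA damage repair.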
# [4] = NCI Yeast Anticancer Drug Screen. Data for the cln2 rad14 strain (AID 165);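 also: 0% = growth equal to vehicle treated cultures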; settings: S. cerevisiae cln2 rad14 strain, stronger effect = higher value
# Outline: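 Each compound was tested on cln2 rad14 yeast. Inhibition of growth was calculated against vehicle-exposed controls.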
# [5] = NCI Yeast Anticancer Drug Screen. Data for the bub3 strain (AID 167); settings: S. cerevisiae bub3 mutant strain, stronger effect = higher value
# Outline: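 Whole-cell yeast assay. The mutant strain was incubated with compounds, and growth inhibition was determined by comparison with vehicle-treated cells.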
# [6] = NCI Yeast Anticancer Drug Screen. Data for the mlh1 rad18 strain (AID 175); settings: S. cerevisiae mlh1 rad18 strain growth inhibition, stronger effect = higher value
# Outline: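 Vehicle-treated cultures served as the reference for growth inhibition in a yeast strain carrying DNA damage repair alterations exposed to each compound.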
# [7] = at 5.0 µM (retest, dose inferred, filed as 0.5)
# [8] = at 50.0 µM (retest, dose inferred, filed as 5.0)
SMILES,"growth inhibition [1, 7]","growth inhibition [1, 8]",growth inhibition ([1]; at 50.0 µM),"growth inhibition [2, 7]","growth inhibition [2, 8]",growth inhibition ([2]; at 50.0 µM),"growth inhibition [3, 7]","growth inhibition [3, 8]",growth inhibition ([3]; at 50.0 µM),"growth inhibition [4, 7]","growth inhibition [4, 8]",growth inhibition ([4]; at 50.0 µM),"growth inhibition [5, 7]","growth inhibition [5, 8]",growth inhibition ([5]; at 50.0 µM),"growth inhibition [6, 7]","growth inhibition [6, 8]",growth inhibition ([6]; at 50.0 µM)
CN(C)/N=C1\CC(c2ccccc2)C(C#N)(C#N)C1(C#N)C#N (stereo not drawn),41%,99% (active),89.3% (active),51%,100% (active),89% (active),42%,100% (active),88.5% (active),39%,99% (active),88.5% (active),56%,100% (active),89.6% (active),51%,99% (active),91.5% (active)
O=C1c2ccccc2-c2cc3ccccc3nc21,28%,89% (active),72.7% (active),21%,70% (active),60.8%,15%,67%,48.2%,23%,73% (active),62.4%,15%,73% (active),61.3%,16%,82% (active),84.5% (active)
O=c1[nH]c2c([N+](=O)[O-])cc(Cl)cc2nc1/C=C(\O)c1cccc2ccccc12,0%,86% (active),77% (active),10%,75% (active),62.2%,-10%,81% (active),89.5% (active),-1%,87% (active),82.4% (active),-3%,88% (active),71.5% (active),-7%,85% (active),72.2% (active)
CN1C=COC1N=C1CCCCC1 (stereo not drawn),13%,10%,-24.2%,-1%,-5%,-7%,-2%,17%,-5.2%,11%,0%,16.6%,18%,10%,-13%,-13%,6%,-32.1%
S=C(NCCc1ccccn1)N/N=C/c1ccccn1,10%,99% (active),76.5% (active),-1%,99% (active),84.9% (active),7%,98% (active),88.3% (active),-3%,97% (active),89.8% (active),-17%,99% (active),90.4% (active),28%,99% (active),91.5% (active)
COc1ccc(C2=NN(c3ccccc3)C[N+](c3ccc(C)cc3)=N2)cc1,6%,98% (active),97.5% (active),-14%,99% (active),98.2% (active),-3%,98% (active),98.5% (active),12%,98% (active),97.9% (active),-1%,99% (active),98.2% (active),13%,98% (active),97.8% (active)
